# Where “and” joins values, the source holds several entries; their conditions need not be identical. Identical values can stand only once. In all, about 2,900 compounds were measured (“NF-kB SEAP reporter activity, fold change vs agonist alone”: median about 0.99, highest 2% from about 2.6 on). The list comes from a sample in which the highest values are over-represented; it also holds similar structures and randomly drawn compounds.
# Columns and labels:
# [1] = tested on: RAW-Dual; assay: NF-kB SEAP reporter activity, fold change vs agonist alone; cytotoxicity flag (confluency mask): not cytotoxic; higher = enhanced NF-kB activity
# Procedure, shortened: (§1)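 RAW-Dual macrophages (50,000 cells/well in DMEM, 384-well plates) received 50 nL of library stock by pin tool, then a PRR agonist 1 h later, and were kept at 37 °C, 5% CO2. After 20 hours, supernatant was read for IRF by QuantiLuc luminescence and for NF-κB by QuantiBlue absorbance at 620 nm. Reporter activity is fold change over agonist-alone wells. Cytotoxic wells had IncuCyte confluency below 70% of agonist controls in both mask sets.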
# [2] = tested on: RAW-Dual; assay: NF-kB SEAP reporter activity, fold change vs agonist alone; higher = enhanced NF-kB activity; details: library stock concentration (final ~1000-fold dilution): 10 mM
# Procedure, shortened: as §1
# [3] = tested on: RAW-Dual; assay: NF-kB SEAP reporter activity, fold change vs agonist alone; cytotoxicity flag (confluency mask): cytotoxic (confluency <70% of control); higher = enhanced NF-kB activity
# Procedure, shortened: as §1
# [4] = agonist: ODN 1826 (TLR9) 0.5 ug/mL
# [5] = agonist: Pam2CSK4 (TLR2/6) 0.1 ug/mL
# [6] = agonist: Pam3CSK4 (TLR2/1) 0.1 ug/mL
# [7] = cytotoxicity flag (confluency mask): not cytotoxic, agonist: Imiquimod (TLR7) […]
# [8] = cytotoxicity flag (confluency mask): not cytotoxic, agonist: MPLA (TLR4) […]
# [9] = cytotoxicity flag (confluency mask): cytotoxic (confluency <70% of control), agonist: Imiquimod (TLR7) […]
# [10] = cytotoxicity flag (confluency mask): cytotoxic (confluency <70% of control), agonist: MPLA (TLR4) […]
structure (smiles),measurement,setting,value
COCCCOc1cc(CC(CC(N)C(O)CC(C(=O)NCC(C)(C)C(N)=O)C(C)C)C(C)C)ccc1OC (configuration not stated) (library stock concentration (final ~1000-fold dilution): 10 mM),NF-kB SEAP reporter activity,[1]; agonist: LPS (TLR4) 0.1 ug/mL,1.36 and 1.31
same,NF-kB SEAP reporter activity,[1]; [4],1.57 and 0.983
same,NF-kB SEAP reporter activity,[1]; [5],1.09 and 0.934
same,NF-kB SEAP reporter activity,[1]; [6],1.04 and 1.06
CC1=NN(c2ccc(C)c(C)c2)C(=O)/C1=N\Nc1cccc(-c2cccc(C(=O)O)c2)c1O.NCCO.NCCO,NF-kB SEAP reporter activity,[2]; [7],1.57
same,NF-kB SEAP reporter activity,[2]; [8],1.64
CC1=NN(c2ccc(C)c(C)c2)C(=O)/C1=N\Nc1cccc(-c2cccc(C(=O)O)c2)c1O.NCCO.NCCO (library stock concentration (final ~1000-fold dilution): 10 mM),NF-kB SEAP reporter activity,[1]; agonist: LPS (TLR4) 0.1 ug/mL,2.92
same,NF-kB SEAP reporter activity,[1]; [4],1.31
same,NF-kB SEAP reporter activity,[1]; [5],1.58
same,NF-kB SEAP reporter activity,[1]; [6],1.34
Cc1ncc(Cl)cc1NCc1ccc(C(=O)NC(CC2CCCC2)C(=O)NC2CC2)s1 (configuration not stated) (library stock concentration (final ~1000-fold dilution): 10 mM),NF-kB SEAP reporter activity,[1]; agonist: LPS (TLR4) 0.1 ug/mL,0.894
same,NF-kB SEAP reporter activity,[1]; [4],0.742
same,NF-kB SEAP reporter activity,[1]; [5],0.85
same,NF-kB SEAP reporter activity,[1]; [6],0.698
Cc1ncc(Cl)cc1NCc1ccc(C(=O)NC(CC2CCCC2)C(=O)NC2CC2)s1 (configuration not stated),NF-kB SEAP reporter activity,[2]; [7],0.865
same,NF-kB SEAP reporter activity,[2]; [8],0.987
Cc1cc(C)c(CN2CCc3c(Cl)cc(-c4c(C)noc4C)c(Cl)c3C2=O)c(=O)[nH]1 (library stock concentration (final ~1000-fold dilution): 10 mM),NF-kB SEAP reporter activity,[1]; agonist: LPS (TLR4) 0.1 ug/mL,2.16
same,NF-kB SEAP reporter activity,[1]; [4],1.51
same,NF-kB SEAP reporter activity,[1]; [5],0.917
same,NF-kB SEAP reporter activity,[1]; [6],0.98
Cc1cc(C)c(CN2CCc3c(Cl)cc(-c4c(C)noc4C)c(Cl)c3C2=O)c(=O)[nH]1,NF-kB SEAP reporter activity,[2]; [7],1.24
same,NF-kB SEAP reporter activity,[2]; [8],1.64
C=C(C)C1CCC2(C(=O)O)CCC3(C)C(CCC4C5(C)CCC(OC(=O)CC(C)(C)C(=O)O)C(C)(C)C5CCC43C)C12 (configuration not stated) (library stock concentration (final ~1000-fold dilution): 10 mM),NF-kB SEAP reporter activity,[3]; agonist: LPS (TLR4) 0.1 ug/mL,1.79
same,NF-kB SEAP reporter activity,[3]; [4],0.735
same,NF-kB SEAP reporter activity,[3]; [5],0.295
same,NF-kB SEAP reporter activity,[3]; [6],0.532
C=C(C)C1CCC2(C(=O)O)CCC3(C)C(CCC4C5(C)CCC(OC(=O)CC(C)(C)C(=O)O)C(C)(C)C5CCC43C)C12 (configuration not stated),NF-kB SEAP reporter activity,[2]; [9],0.823
same,NF-kB SEAP reporter activity,[2]; [10],1.07
CCN(CC)Cc1ccc(C(=O)N(CCc2ccccc2OC)C2CCNC2)cc1 (configuration not stated) (library stock concentration (final ~1000-fold dilution): 10 mM),NF-kB SEAP reporter activity,[1]; agonist: LPS (TLR4) 0.1 ug/mL,0.9
same,NF-kB SEAP reporter activity,[1]; [4],0.312
same,NF-kB SEAP reporter activity,[1]; [5],0.883
same,NF-kB SEAP reporter activity,[1]; [6],0.613
CCN(CC)Cc1ccc(C(=O)N(CCc2ccccc2OC)C2CCNC2)cc1 (configuration not stated),NF-kB SEAP reporter activity,[2]; [7],0.518
same,NF-kB SEAP reporter activity,[2]; [8],1.28
C=C1CCC2C(C)(COC(=O)CCC(=O)O)C(OC(=O)CCC(=O)O)CCC2(C)C1/C=C/C1=CCOC1=O (configuration not stated) (library stock concentration (final ~1000-fold dilution): 10 mM),NF-kB SEAP reporter activity,[1]; agonist: LPS (TLR4) 0.1 ug/mL,0.94
same,NF-kB SEAP reporter activity,[1]; [4],0.908
same,NF-kB SEAP reporter activity,[1]; [5],0.924
same,NF-kB SEAP reporter activity,[1]; [6],1.06
C=C1CCC2C(C)(COC(=O)CCC(=O)O)C(OC(=O)CCC(=O)O)CCC2(C)C1/C=C/C1=CCOC1=O (configuration not stated),NF-kB SEAP reporter activity,[2]; [7],0.926
same,NF-kB SEAP reporter activity,[2]; [8],0.985
Nc1ccc2ncnc(NCCc3ccc(Oc4ccccc4)cc3)c2c1 (library stock concentration (final ~1000-fold dilution): 10 mM),NF-kB SEAP reporter activity,[1]; agonist: LPS (TLR4) 0.1 ug/mL,1.57 and 1.15
same,NF-kB SEAP reporter activity,[1]; [5],0.752 and 0.456
same,NF-kB SEAP reporter activity,[1]; [6],1.02 and 0.73
Nc1ccc2ncnc(NCCc3ccc(Oc4ccccc4)cc3)c2c1,NF-kB SEAP reporter activity,[2]; [7],1.46
Cc1ccc(CNc2ncnc3ccc(-c4ccc(CO)o4)cc23)o1,NF-kB SEAP reporter activity,[2]; [7],1.07
same,NF-kB SEAP reporter activity,[2]; [8],1.24
Cc1ccc(CNc2ncnc3ccc(-c4ccc(CO)o4)cc23)o1 (library stock concentration (final ~1000-fold dilution): 10 mM),NF-kB SEAP reporter activity,[1]; agonist: LPS (TLR4) 0.1 ug/mL,1.16
same,NF-kB SEAP reporter activity,[1]; [4],1.35
same,NF-kB SEAP reporter activity,[1]; [5],1.21
same,NF-kB SEAP reporter activity,[1]; [6],1.4
N#Cc1ccc2ncnc(NCCc3ccccc3)c2c1 (library stock concentration (final ~1000-fold dilution): 10 mM),NF-kB SEAP reporter activity,[1]; agonist: LPS (TLR4) 0.1 ug/mL,2.76
same,NF-kB SEAP reporter activity,[1]; [4],1.15
same,NF-kB SEAP reporter activity,[1]; [5],1.51
same,NF-kB SEAP reporter activity,[1]; [6],1.76
N#Cc1ccc2ncnc(NCCc3ccccc3)c2c1,NF-kB SEAP reporter activity,[2]; [7],0.984
same,NF-kB SEAP reporter activity,[2]; [8],1.59
O=C(Nc1ccc(Cl)cc1)c1cc2ccccc2cc1OP(=O)(O)O,NF-kB SEAP reporter activity,[2]; [7],0.877
same,NF-kB SEAP reporter activity,[2]; [8],1.04
O=C(Nc1ccc(Cl)cc1)c1cc2ccccc2cc1OP(=O)(O)O (library stock concentration (final ~1000-fold dilution): 10 mM),NF-kB SEAP reporter activity,[1]; agonist: LPS (TLR4) 0.1 ug/mL,1.08
same,NF-kB SEAP reporter activity,[1]; [4],0.965
same,NF-kB SEAP reporter activity,[1]; [5],0.931
same,NF-kB SEAP reporter activity,[1]; [6],0.763
N=C(N)NCCCC1NC(=O)C(CCCCN)NC(=O)C(Cc2ccccc2)NC(=O)C(CC(=O)O)NC(=O)CNC1=O.O=C(O)C(F)(F)F (configuration not stated) (library stock concentration (final ~1000-fold dilution): 10 mM),NF-kB SEAP reporter activity,[1]; agonist: LPS (TLR4) 0.1 ug/mL,1.07
same,NF-kB SEAP reporter activity,[1]; [4],0.955
same,NF-kB SEAP reporter activity,[1]; [5],1.13
same,NF-kB SEAP reporter activity,[1]; [6],0.988
N=C(N)NCCCC1NC(=O)C(CCCCN)NC(=O)C(Cc2ccccc2)NC(=O)C(CC(=O)O)NC(=O)CNC1=O.O=C(O)C(F)(F)F (configuration not stated),NF-kB SEAP reporter activity,[2]; [7],0.934
same,NF-kB SEAP reporter activity,[2]; [8],1.07
COc1ncc(-c2cc(-c3ncc(CN4CC(C)OC(C)C4)o3)c3cn[nH]c3c2)cc1NS(C)(=O)=O (configuration not stated),NF-kB SEAP reporter activity,[2]; [9],0.604
same,NF-kB SEAP reporter activity,[2]; [10],2.18
COc1ncc(-c2cc(-c3ncc(CN4CC(C)OC(C)C4)o3)c3cn[nH]c3c2)cc1NS(C)(=O)=O (configuration not stated) (library stock concentration (final ~1000-fold dilution): 10 mM),NF-kB SEAP reporter activity,[3]; agonist: LPS (TLR4) 0.1 ug/mL,5.18
same,NF-kB SEAP reporter activity,[3]; [4],0.639
same,NF-kB SEAP reporter activity,[3]; [5],1.01
same,NF-kB SEAP reporter activity,[3]; [6],1.39
CN(CCNc1ccnc2cc(Cl)ccc12)CCNc1ccnc2cc(Cl)ccc12.Cl.Cl.Cl (library stock concentration (final ~1000-fold dilution): 10 mM),NF-kB SEAP reporter activity,[3]; agonist: LPS (TLR4) 0.1 ug/mL,4.28
same,NF-kB SEAP reporter activity,[3]; [4],0.547
same,NF-kB SEAP reporter activity,[3]; [5],1.63
same,NF-kB SEAP reporter activity,[3]; [6],2.17
Cc1ccc(NCCN(C)CCNc2ccnc3cc(Cl)ccc23)c2c(=O)c3ccccc3sc12 (library stock concentration (final ~1000-fold dilution): 2 mM),NF-kB SEAP reporter activity,[1]; agonist: LPS (TLR4) 0.1 ug/mL,1.45
same,NF-kB SEAP reporter activity,[1]; [4],1.04
same,NF-kB SEAP reporter activity,[1]; [5],0.845
same,NF-kB SEAP reporter activity,[1]; [6],1.06

# Reference: the supplement of paper PMC10037445
